Sampled rows, rich in hits. Any-hit rate of the full collection: about 6.3%.
HepG2 viability – qHTS for Inhibitors of TGF-b: Cytotox Counterscreen. HepG2 CAGA-GFP viability, ATP luminescence, 18 h. Potency, µM (top dose mostly 46.1 µM), for inactives: at the top dose activity change, negative = cytotoxicity, most hits filed as cytotoxic. 410,000 compounds, 0.76% hits
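HepG2 CAGA-GFP cells (1000/well, DMEM with 1% FBS) received compound, then TGF-beta at 500 pg/mL final, and were incubated 18 hours at 37 degrees C. Viability was read by CellTiter-Glo luminescence. Media-only wells were set as complete cell-killing and DMSO as no toxicity.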
ATXN2 expr inh – Primary qHTS for Inhibitors of ATXN expression; Potency, µM (highest dose often 57 µM), inactives show top-dose activity change, negative = inhibition, hits mostly inhibitors; HEK-293 ATXN2-luciferase reporter, luminescence, 24 h; 360,000 compounds, 0.72% hits; AID 1745845, 2022; further: on the % scale 0 is the no-effect control and ±100 the full control effect; nearly all actives have a fitted effect of over 55% in size
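ATXN2-luciferase reporter cells (luciferase flanked by upstream and downstream ATXN2 gene portions) were treated 24 h at 37 °C with compounds at up to 57 uM. SteadyGlo luminescence gave expression; GF-AFC fluorescence gave viability.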
TGFb inhibitor – qHTS for Inhibitors of TGF-b | HepG2 CAGA-GFP TGF-b/SMAD3 reporter, GFP fluorescence, 18 h; TGF-beta stimulated, 500 pg/mL final | Potency, µM (doses to about 46.1 µM), for inactives: top-dose activity, negative = inhibition, usual class: inhibitors | 410,000 compounds, 1.2% hits | AID 588855, 2011; further: on the % scale 0 is the no-effect control and ±100 the full control effect; nearly all actives have a fitted effect of over 65% in size
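HEPG2 CAGA-GFP cells (1000/well, DMEM with 1% FBS) were pre-incubated 2 h at 37 degrees C, given compound by pin tool, then stimulated with TGF-beta at 500 pg/mL final for 18 h before per-cell GFP fluorescence imaging.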
S2 tox – Viability Counterscreen for Primary qHTS for Inhibitors of ATXN expression; S2 cells (HEK-293 line with an ATXN2-luciferase reporter) viability, CellTiter-Fluor protease fluorescence, 24 h; Potency, µM (doses to about 56.7 µM), usual class: cytotoxic; 400,000 compounds, 0.49% hits; further: nearly all actives have a fitted effect of over 40% in size
Gal4-VP16 FLuc – VP16 counterscreen qHTS for inhibitors of ROR gamma transcriptional activity. Potency, µM (series often up to 53.6 µM), inactives show top-dose activity, negative = inhibition, actives largely listed as inhibitors. 310,000 compounds, 3.5% hits. AID 2546, 2010. Drosophila S2 Gal4-VP16 UAS-luciferase, luminescence, 20 h;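 further: Gal4-VP16 expression switched on by copper sulfate through the metallothionein promoter; on the % scale 0 is the no-effect control and ±100 the full control effect; nearly all actives have a fitted effect of over 50% in size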
RORgamma inh – qHTS for inhibitors of ROR gamma transcriptional activity; Nuclear receptor ROR-gamma (Mus musculus), P51450; Drosophila S2 Gal4-RORgamma UAS-luciferase reporter, 20 h; Potency, µM (top dose mostly 53.6 µM), without a hit: at the highest dose activity change, negative = inhibition, most hits filed as inhibitors; 310,000 compounds, 5.4% hits; AID 2551, 2010; further: on the % scale 0 is the no-effect control and ±100 the full control effect; nearly all actives have a fitted effect of over 60% in size
Target sequence (P51450 whole entry, looked up, the tested form may be a part): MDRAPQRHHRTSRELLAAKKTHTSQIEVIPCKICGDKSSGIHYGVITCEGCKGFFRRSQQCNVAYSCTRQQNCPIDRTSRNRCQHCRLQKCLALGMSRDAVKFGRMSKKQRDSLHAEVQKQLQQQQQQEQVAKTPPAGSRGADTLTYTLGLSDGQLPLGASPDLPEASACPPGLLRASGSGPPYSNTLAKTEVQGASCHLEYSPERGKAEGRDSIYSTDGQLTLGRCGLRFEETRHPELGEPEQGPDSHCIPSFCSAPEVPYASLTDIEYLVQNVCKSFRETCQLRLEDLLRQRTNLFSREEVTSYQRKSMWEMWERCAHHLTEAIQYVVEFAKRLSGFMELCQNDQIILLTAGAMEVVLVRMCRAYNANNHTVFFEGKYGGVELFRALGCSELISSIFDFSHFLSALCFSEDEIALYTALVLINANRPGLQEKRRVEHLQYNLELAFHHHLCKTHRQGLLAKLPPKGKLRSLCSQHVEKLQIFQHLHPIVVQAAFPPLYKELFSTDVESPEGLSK
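Drosophila S2 cells stably expressing Gal4-DBD/mouse RORγ fusion under metallothionein promoter plus UAS-luciferase; compound 1 h, then 700 uM CuSO4 induction for 20 h at ambient temperature; inhibition read as reduced luminescence.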
Starred values were filed as active, the others as inactive; i = inactive; ? = inconclusive; . = no result shown; [ ] = remark or other dose. The call rests on the fitted dose curve; in most records, active means well fitted curve in the direction sought with a large enough effect; inconclusive means small, poorly fitted or top-dose-only effect, or another doubt; inactive means no such curve, though single readings can be large; an effect the other way counts as inactive or inconclusive. Potency means the concentration at half of the fitted maximal effect.

SMILES	HepG2 viability	ATXN2 expr inh	TGFb inhibitor	S2 tox	Gal4-VP16 FLuc	RORgamma inh
COc1ccc(-c2[nH]c(-c3ccccc3)nc2SCC(=O)Nc2ccc3c(c2)OCCO3)cc1	-5.0%	?	-21.9%	?	.	.
COc1cc([N+](=O)[O-])cc(/C=N\NC(=O)C2COc3ccccc3O2)c1O (configuration not stated)	-22.8%	.	-11.2%	?	3.16µM*	0.447µM*
O=C(NCc1ccccn1)C(=O)Nc1nc(C23CC4CC(CC(C4)C2)C3)cs1	-22.5%	-7.6%	-28.7%	i	10µM*	2.82µM*
CN(CC(=O)Nc1ccc(Cl)c(C(F)(F)F)c1)C(=O)c1cccc2cccnc12	-15.0%	-5.3%	?	i	.	.
Cc1ccn2c(NC3CCCCC3)c(C)nc2c1	0.8%	-12.5%	?	i	?	12.6µM*
Nc1nc(-c2ccccc2)c(N=Nc2cccc3ccccc23)s1	-100.8%	-36.5%	11.2µM*	?	?	30.6%
Cc1c(C(=O)Nc2ccc3c(c2)OCCO3)sc2nc(-c3ccccc3)cn12	-32.5%	31.6µM*	-29.0%	.	-13.5%	52.7%
COc1ccc(C2=NC(c3ccccc3)CO2)cc1 (configuration not stated)	.	.	.	.	12.6µM*	10µM*
CCc1cccc(C)c1NC(=O)C1=C(C)C(=O)OC12CCC(C)CC2 (configuration not stated)	-4.6%	.	.	.	.	.
CCN(CC)S(=O)(=O)c1ccc(C)c(NC(=S)N2CCN(C/C=C/c3ccccc3)CC2)c1	-22.9%	.	?	?	?	12.6µM*
COc1ccc(-c2csc3nc(-c4cccnc4)nc(N4CCC(C(N)=O)CC4)c23)cc1OC	-17.8%	-9.8%	2.6%	i	-18.8%	-38.4%
Cc1ccc(-c2nnc(N3CCCCC3)c3ccccc23)cc1S(=O)(=O)N1CCN(C)CC1	-24.9%	-7.0%	?	i	?	-5.9%
COc1cccc(-c2oc3ccccc3c(=O)c2O)c1	.	.	.	.	7.94µM*	6.31µM*
CN(C)c1ncnc2c1ncn2[C@H]1CN(Cc2ccco2)C[C@@H](CO)O1	3.3%	-4.1%	-2.5%	i	.	.
CCc1ccc(N(CC)C(=O)c2cn(C)c(=O)c3ccccc23)cc1	-11.5%	28.9%	-21.2%	i	8.5%	-3.9%
Cc1ccnc2c(O)cccc12	3.98µM*	.	3.55µM*	.	.	.
Cc1cccc(NC(=S)N2CCN(c3ccccc3F)CC2)c1C	-3.7%	-1.1%	-24.4%	i	10µM*	8.91µM*
CC1Cc2cc(S(=O)(=O)CCC(=O)Nc3ccc(Cl)cc3F)ccc2N1C(=O)C1CC1 (configuration not stated)	-12.8%	.	?	.	.	.
O=C(CNc1ccc2ccccc2c1)NNC1=NCCC1	-3.3%	.	-3.2%	i	3.98µM*	2.82µM*
COc1ccc(CNC(=O)CCCN2C(=O)CSc3c2c(C)nn3-c2ccccc2)cc1	-16.5%	-11.1%	-18.7%	?	.	.
Cc1c(Cl)cccc1NC(=S)NN	-20.8%	.	-7.3%	i	10µM*	3.55µM*
CCn1c(=O)cc(SCC(=O)NCCc2cc(OC)ccc2OC)c2ccccc21	-0.5%	-1.5%	-32.9%	i	.	.
O=C(c1cccs1)N(Cc1cccnc1)c1nc2c(Cl)cccc2s1	-42.2%	.	17.8µM*	.	.	.
Cc1cc(C(=O)NNC(=S)NCC(C)C)no1	2.1%	-13.2%	21.8%	i	-24.0%	7.94µM*
COCCNc1nnc(SCC(=O)c2c[nH]c3ccccc23)s1	-0.4%	1.9%	18.9%	i	35.5µM*	?
SMILES	HepG2 viability	ATXN2 expr inh	TGFb inhibitor	S2 tox	Gal4-VP16 FLuc	RORgamma inh
CCn1ccnc1CN(C)Cc1nc(Cc2cccc(C(F)(F)F)c2)no1	23.0%	-16.4%[11.3 µM]	-14.4%	i	?	17.8µM*
Cc1ccccc1NC1=NC(=S)N(c2ccccc2)C12CCCCC2	-2.8%	4.0%	-3.9%	i	?	3.55µM*
CN(C)/C=N/NC(=O)c1ccccc1	2.9%	-10.9%	-2.9%	i	-19.1%	1.3%
COc1cc(OC)cc(C(=O)NNC(=O)C(=O)Nc2cc(OC)c(Cl)cc2OC)c1	7.0%	-9.6%	-2.1%	?	-1.8%	7.94µM*
COc1ccccc1NC1=C(NC(C)=O)C(=O)c2ccccc2C1=O	-108.6%	-25.8%	14.1µM*	i	?	?
COc1ccc(C)cc1NC(=O)CSc1nc(=O)n(Cc2cccnc2)c2c1CCC2	-13.9%	-6.8%	-22.6%	i	.	.
OC1c2ccccc2-c2nc3ccccc3cc21 (configuration not stated)	.	.	.	.	-28.2%	-35.7%
COc1ccc(C2CC2/C(=N/O)c2ccccn2)cc1 (configuration not stated)	-1.1%	-15.4%	6.3%	i	3.16µM*	?
CCOc1ccc(Nc2nc(N)c3ccccc3n2)cc1	15.8µM*	?	-13.3%	i	?	7.08µM*
COc1cc(C(O)c2nc3ccccc3s2)cc(OC)c1OC (configuration not stated)	-0.2%	.	-6.3%	i	10µM*	?
COC(=O)c1nnn(CC(=O)Nc2cc(F)ccc2F)c1C(=O)OC	-0.5%	-9.8%	-28.0%	i	.	.
Cc1ccc2c(C)c(C(=O)N(Cc3ccc(Cl)cc3)C3CCS(=O)(=O)C3)oc2c1 (configuration not stated)	6.0%	-30.5%	11.2µM*	?	.	.
O=C(Nc1nnc(-c2ccccn2)o1)c1cccc(Cl)c1	-41.0%	.	5.6%	i	1µM*	0.708µM*
Cc1cnccc1/C=C/c1ccc(N)cc1	-23.3%	.	4.9%	.	.	.
c1ccc(COc2cccc(CNCc3ccccn3)c2)cc1	-9.5%	10.8%	-10.5%	i	-18.7%	11.2µM*
O=C(Nc1ccccc1N1CCCCC1)c1ccc(-c2ccc(Cl)cc2)o1	15.4%	1.4%	?	i	-18.8%	-3.4%

High-throughput results (PubChem)
